The campaign covered roughly 390,000 compounds. About 930 (0.24%) were called active. About 5% were inconclusive and are not listed. Calls come from the whole dose curve; as a rule, active = well fitted activation curve with a large enough effect; inconclusive = small, poorly fitted or top-dose-only effect; inactive = no such curve, though single readings can be large or run the other way. The full list was thinned out, with actives kept by preference.
Assay: qHTS for Suppressors of FUS Proteinopathy: Primary screen using FUS-linked yeast assay; note: nearly all actives have a fitted effect of over 55% in size;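 for growth rescue (activation): plate controls were DMSO vehicle for no effect and reference control for full effect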
Conditions: S. cerevisiae FUS-expressing, OD600, 24 h; Potency: growth rescue; series mostly up to 76.6 µM; growth rescue (activation): at the top concentration
Summary of the method: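 Yeast FUS proteinopathy model; galactose-induced FUS (2%), starting OD 0.005. Cpds in dilution series, 24hr, 30C, 99% humidity. Abs 600 nm growth. Pos ctrl CP55940 (top 92uM final); neg ctrl DMSO.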
Potency is the fitted concentration of half-maximal effect.

Growth rescue (activation), inactive:
COC(=O)CN1C(=O)CSc2ccc(S(=O)(=O)Nc3cc(C)ccc3C)cc21 23%, CCC(=O)N1CCc2cc(Br)cc(S(=O)(=O)CCC(=O)N3CCN(c4ccc(F)cc4)CC3)c21 1.9%, CCCN1CCN(CCCNC(=O)c2cnn(-c3ccc(C)cc3)c2-n2cccc2)CC1 6.69%, CCOC(=O)N1CCN(S(=O)(=O)c2cc(Br)cc3c2N(C(=O)C2CC2)CC3)CC1 1.43%, CCO/C=C1\C(=O)N(c2ccc(OCC)cc2)C(=O)c2ccccc21 -7.53%, CCOC(=O)c1c(NC(=O)c2ccc(S(=O)(=O)N(CC)CC)cc2)sc2c1CCCCC2 -13.5%, Cc1cccc(NC(=O)C2CCCN2S(=O)(=O)c2cccc3nsnc23)c1C (stereo not drawn) 18.3%, CCN(CC(=O)NC(=O)NCc1ccccc1)Cc1nc2ccccc2c(=O)[nH]1 6.69%, Cc1c(C(=O)N2CCCC2)oc2c1-c1nn(CC(=O)NCc3ccc(OC(C)C)cc3)cc1CC2 31.1%, CCc1cccc(NC(=O)c2cc(-c3ccccc3)n[nH]2)c1 -10.8%, CC(C)CCn1c(CN(C)Cc2ccccc2)nc2c1c(=O)n(C)c(=O)n2C -1.47%, CCOC(=O)C1=C(c2ccccc2)Nc2ncnn2C1c1ccc(Cl)cc1 (stereo not drawn) -5.79%, O=C(CSc1nccn1-c1ccc(F)cc1)Nc1cccc2ccccc12 12.2%, CC(C)(C)OC(=O)C[C@@H]1C/C=C\C[C@@H](CC(=O)N[C@H](CO)Cc2ccccc2)C(=O)NC[C@@H](c2ccccc2)OC1=O 25.1%, COc1ccc(OC)c(-n2nnc(-c3nc(-c4cc(OC)c(OC)c(OC)c4)no3)c2C)c1 18.3%, COc1cc(NC(=O)C2=CC(c3ccc(C)cc3)=NS(=O)(=O)N2C)cc(OC)c1OC -8.13%, CC(=O)N1CCCc2cc(S(=O)(=O)N3CCC(C(=O)NCc4ccc(F)cc4)CC3)ccc21 2.3%, CN(C(=O)c1ccc2c(c1)N(Cc1cccc(Cl)c1)C(=O)c1ccccc1S2=O)C1CCCCC1 (stereo not drawn) 33.1%, CC(=O)Nc1ccc(NC(=O)CCCc2nc(-c3ccc(C(C)(C)C)cc3)no2)cc1 1.65%, CCC(C(=O)Nc1cccc(-c2nc3cccnc3s2)c1C)c1ccccc1 (stereo not drawn) -6.93%, COC(=O)[C@@]12CCCCC=C1N(CCc1ccc(Cl)cc1)C(=O)[C@H]2CC(=O)NCc1ccc(OC)c(OC)c1 39.4%, Cc1oc2ccc(O)c(CN3CCCCC3)c2c1C(=O)Nc1cccc(C(F)(F)F)c1 24.9%, COc1cccc(NC(=O)N2CCN(C(=O)c3nsc4ccccc34)CC2)c1 11.1%, Cn1c(=O)[nH]c(=O)c2c1nc(CN(Cc1ccccc1)Cc1ccccc1)n2CCN1CCOCC1 18.2%, CCOc1ccc(C(=O)Nc2ccc3nc4c(c(Nc5ccccc5OC)c3c2)CCCC4)cc1 36.6%, CCCCCN(C(=O)CCC(=O)OCC(=O)NCc1ccc(OC)cc1)c1c(N)n(CCCC)c(=O)[nH]c1=O 40.8%, CCc1ccc(NC(=O)CCCc2nnc3n(CCCOC)c(=O)c4sccc4n23)cc1 7.44%, CCN1CCN(CCCNC(=O)c2ccc3c(c2)sc2nc(-c4ccc(OC)cc4)cn23)CC1 17.2%, CCN(C(=O)CSc1nnc(C)n2c1cc1occc12)c1ccccc1 22.4%, COC(=O)[C@]12C[C@H](CC(=O)NCCc3ccccc3OC)C(=O)N(Cc3ccco3)C1=C[C@H](C(C)C)O[C@@H]2C1CC1 40.9%, CCN(CC)C(=O)CSc1nc2cc3c(cc2c(=O)n1CCCC(=O)NCc1ccc2c(c1)OCO2)OCO3 42.4%, COP(=O)(O)CNC(=O)OCc1ccccc1 -20.6%, Cc1oc2ccc(O)c(CN3CCC(C)CC3)c2c1C(=O)Nc1ccccc1 0.0169%, O=C(CCS(=O)(=O)c1cc(Br)cc2c1N(C(=O)C1CC1)CC2)Nc1ccc(Br)cc1F -0.121%, COc1cccc(OC)c1OCCN1CCN(C(=O)c2ccco2)CC1 -15.5%, CCCNC(=O)C1CCN(c2nc3ccc(C)cc3[nH]2)CC1 4.98%, NS(=O)(=O)c1ccc(CCNC(=O)CCCCCn2c(=O)[nH]c3ccccc3c2=O)cc1 8.38%, Cc1cc(N2C(=O)C(=O)/C(=C(/O)c3ccccc3)C2c2cccc(Br)c2)no1 (stereo not drawn) 30.8%, CSc1ccccc1NC(=O)CCS(=O)(=O)c1nc(-c2cccs2)cc(C(F)(F)F)n1 -9.46%, Cc1ccc2nc(N3CCN(c4cccc(Cl)c4)CC3)c3nnnn3c2c1 -4.98%, COc1ccc(CCNC(=O)c2ccc3c(c2)sc2nc(-c4ccc(C)cc4)cn23)cc1OC 5.69%, Cc1ccc(NC(=O)CSc2nc3c([nH]c4ccccc43)c(=O)n2-c2ccccc2)c(C)c1 13.6%, Cc1ccc(-c2cn3c(n2)sc2cc(C(=O)NCCCc4ccccc4)ccc23)cc1 -10.9%, CCOC(=O)C1CCCN(C(=O)c2ccc3c(c2)sc2nc(-c4ccc(CC)cc4)cn23)C1 (stereo not drawn) 19.2%, CCc1ccc(CN(Cc2ccco2)C(=O)COc2ccc(Cl)c(C)c2)cc1 30.5%, O=C(Nc1c(C(=O)N2CCN(c3ccc(F)cc3)CC2)oc2ccccc12)c1ccco1 38.7%, CC(C)(C)OC(=O)C[C@@H]1C/C=C\C[C@@H](CC(=O)N[C@H](CO)Cc2ccccc2)C(=O)NCCOC1=O 13.5%, CCOc1ccc(C2CC(=O)c3c([nH]c(C(=O)OCc4ccccc4)c3C)C2)cc1 (stereo not drawn) 1.74%, CCC1CCCCN1Cc1c(O)ccc2c(=O)c(Oc3ccccc3Cl)c(C(F)(F)F)oc12 (stereo not drawn) 41.8%, Cc1ccc(NC(=O)C(c2ccccc2)N2CCN(C(=O)c3ccco3)CC2)cc1 (stereo not drawn) 31.1%, CC(=O)c1cccc(Nc2ccc3cc(S(=O)(=O)N4CCC(C)CC4)ccc3n2)c1 -8.08%, CCN1CCN(c2cc(C)c3cc(NC(=O)c4cc(Cl)ccc4OC)ccc3n2)CC1 10.2%, COc1ccccc1-c1cc2nc(NCc3cccc(Cl)c3)ccn2n1 33.9%

Potency, active:
CCCn1c(C)cc(/C=C(\C#N)C(=O)OCC(=O)N(C)c2c(N)n(Cc3ccccc3)c(=O)[nH]c2=O)c1C 25.1 µM, COc1ccccc1C1/C(=C(/O)c2ccc(OC(C)C)cc2)C(=O)C(=O)N1c1cc(C)on1 (stereo not drawn) 20 µM, COC(=O)[C@]12C[C@H](CC(=O)NCc3cccc4ccccc34)C(=O)N(CCc3ccc(OC)c(OC)c3)C1=C[C@H](C1CCCC1)O[C@@H]2C 12.6 µM, C#CCOCCOCCOCCNc1nc(N2CCN(C(=O)CCCCCCCCCCNC(=O)[C@H]([C@@H](C)CC)n3cc(CCCCN=C(N)N)nn3)CC2)nc(N2CCN(C(=O)CCCCCCCCCCNC(=O)[C@H](CO)n3cc(CCCSC)nn3)CC2)n1 3.16 µM, CCN(c1ccc2c(c1)OCO2)S(=O)(=O)c1cc(Br)cc2c1N(C(=O)C1CC1)CC2 17.8 µM, CC(C)Cn1c(CN(Cc2ccccc2)Cc2ccccc2)nc2c1c(=O)n(C)c(=O)n2C 31.6 µM, Cc1cccc(NC(=O)N(Cc2cc3cc(C)cc(C)c3[nH]c2=O)CC2COCCO2)c1 (stereo not drawn) 35.5 µM, CCN(CC(=O)Nc1ccc(Cl)c(S(=O)(=O)N(C)C)c1)Cc1nc2ccccc2c(=O)[nH]1 31.6 µM, O=C(CNC(=O)OCc1ccccc1)Oc1cc2oc(=O)cc(-c3ccccc3)c2cc1Cl 12.6 µM, O=C1N[C@@H](c2ccccc2)COC(=O)[C@H](Cc2ccc(F)cc2)C/C=C\C[C@@H]1CC(=O)N(CCO)Cc1ccccc1 22.4 µM

— PubChem BioAssay AID1347120 (National Center for Advancing Translational Sciences (NCATS), 2019)
